Screens deposited in PubChem BioAssay by National Center for Advancing Translational Sciences (NCATS).
Compounds with a hit are over-represented: about 2.2% of the library has one in this group of screens.
VACV mCherry inh: vaccinia inhibition (mCherry reporter); Vaccinia virus mCherry reporter infection, fluorescence; 310,000 compounds, 0.63% hits; Potency, µM (top dose mostly 36.5 µM), inactives show top-dose activity change, negative = inhibition, most hits filed as inhibitors; AID 720579; calls by dose curve; tested in A549 cells; note: nearly all actives have a fitted effect of over 35% in size
VACV Venus inh: vaccinia inhibition (Venus reporter) | 330,000 compounds, 0.46% hits | Vaccinia virus Venus reporter expression, fluorescence | Potency, µM (doses to about 36.5 µM), for inactives: at the highest dose activity change, negative = inhibition, most hits filed as inhibitors | AID 720580; calls by dose curve; tested in A549 cells; note: nearly all actives have a fitted effect of over 30% in size
FMDV antiviral: blocks foot and mouth disease virus; FMDV antiviral cell-based qHTS; Potency, µM (series often up to 57.9 µM), inactives show at the highest dose activity change, negative = inhibition, actives largely listed as inhibitors; 410,000 compounds, 1.2% hits; AID 1159524; calls by dose curve; tested in HEK293T cells; note: read-out not given here; nearly all actives have a fitted effect of over 45% in size
FBPA Giardia inh: inhibitors of Giardia lamblia fructose-1,6-bisphosphate aldolase. A8B2U2. purified Giardia FBPA. Potency, µM (highest dose often 59.6 µM), inactives show at the highest dose activity, negative = inhibition, most hits filed as inhibitors. 290,000 compounds, 0.71% hits; active = well fitted inhibition curve with a large enough effect; inconclusive = small, poorly fitted or top-dose-only effect, or effect the other way; note: nearly all actives have a fitted effect of over 55% in size
Target sequence (A8B2U2 whole entry, looked up): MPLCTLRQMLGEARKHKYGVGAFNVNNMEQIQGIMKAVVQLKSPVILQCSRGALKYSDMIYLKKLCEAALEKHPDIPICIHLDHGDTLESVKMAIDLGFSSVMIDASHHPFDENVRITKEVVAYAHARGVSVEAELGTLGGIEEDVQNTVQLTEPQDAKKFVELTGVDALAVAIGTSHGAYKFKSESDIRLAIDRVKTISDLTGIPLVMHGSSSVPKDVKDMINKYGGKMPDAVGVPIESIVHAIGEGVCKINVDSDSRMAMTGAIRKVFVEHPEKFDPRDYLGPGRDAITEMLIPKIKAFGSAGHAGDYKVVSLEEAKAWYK
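40 nM FBPA preincubated 10 min at RT with compound (up to 57.5 uM final), then substrate plus GAPDH/TPI/NAD/arsenate coupling and diaphorase/resazurin added. Fluorescence read after 20 min at RT, 525/598 nm.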
* marks the source's active call; other numbers are inactive results; i = inactive; u = inconclusive; x = no result given; [ ] = another dose, or the depositor's remark. % is set by controls: 0 for no effect and ±100 for the full control effect; potency is the fitted concentration of half-maximal effect.

SMILES | VACV mCherry inh | VACV Venus inh | FMDV antiviral | FBPA Giardia inh
c1ccc2c(c1)[nH]c1c(N3CCOCC3)ncnc12 | u | -23% | x | -7%
O=Cc1s/c(=N\S(=O)(=O)c2ccccc2)n(CCCCl)c1Cl | u | u | 7.9µM* | 2%
Cc1ccc(OCC(=O)Nc2ccc(C(=O)OCc3cc(=O)n4ccsc4n3)cc2)cc1C | -15% | -13% | 35µM* | x
CN1CCC(c2c[nH]c3ccccc23)C1 (stereo not drawn) | -2% | -19% | 1% | -19%
CC(=O)OCCCNc1cc(Sc2ccc(Cl)cc2)c2nonc2c1[N+](=O)[O-] | -13% | -14% | 32µM* | u
Cc1cccc(N2CCN(c3c4c(nc5nncn35)CCC4)CC2)c1C | -11% | -8% | -13% | x
O=C(C1CCN(c2ncnc3c2nc2n3CCCCC2)CC1)N1CCN(c2ccccc2)CC1 | -1% | -13% | u | x
Cc1c(C(=O)OCc2ccccc2)[nH]c2c1C(=O)CC(c1ccc(N(C)C)cc1)C2 (stereo not drawn) | -13%[7.34 µM] | -3%[7.34 µM] | -1% | x
CN=c1sc(C(=O)Nc2ccccc2)c(C)n1C | -1% | -4% | 23% | 0%
Cc1cnc(C)c(-c2cccc3c2OC(CNC(=O)/C=C/c2ccc(F)c(F)c2)C3)n1 (stereo not drawn) | -15% | -4% | -16% | x
c1ccc(C(c2ccccc2)N2CCN(c3nc4ccccc4n4cnnc34)CC2)cc1 | -7% | -17% | 28µM* | -4%
Clc1ccc(CNc2ncnc3[nH]ncc23)cc1Cl | 11µM* | 10µM* | -21% | x
Cc1ccc(/C=C/C(=O)c2c(C)nc3ccccn23)cc1 | x | x | -10% | -8%
O=[N+]([O-])c1ccc(N2CCOCC2)cc1O | -19% | -25% | 5% | 0%
COc1ccc(-c2cn[nH]c2-c2ccc(OCc3ccc([N+](=O)[O-])cc3)cc2O)cc1OC | x | x | 16µM* | -4%
[O-]/C(=C(\C(=S)Nc1cccc2ccccc12)[n+]1ccccc1)c1ccc(OC(F)F)cc1 | 7% | 8% | -4% | 22µM*
COCCn1c(SCc2cccc([N+](=O)[O-])c2)nc2ccccc2c1=O | u | -6% | u | 2%
COc1ccccc1-c1ccnc(-n2ncc(C(=O)NC3CCCN(Cc4ccccc4)C3)c2C)n1 (stereo not drawn) | -16% | 3% | 1% | x
C=CCN=c1scc(-c2ccc3c(c2)NC(=O)CO3)n1/N=C(\C)c1ccccn1 | u | u | 18µM* | 4%
CN(C)c1cccc(C(=O)NCC2Cc3cccc(-c4cncnc4)c3O2)c1 (stereo not drawn) | -13% | -4% | 13% | x
COc1ccc(C(=O)Nn2c(SCC(=O)NCc3ccco3)nc3ccccc3c2=O)cc1 | -8% | -6% | 14µM* | 13%
Cc1cc(C)cc(NC(=O)c2ccc3oc(=O)c(S(=O)(=O)c4ccc(F)cc4)cc3c2)c1 | -10% | 2% | 20µM* | x
Cc1nnc(N/N=C/c2cc(C)n(-c3ccc(F)cc3)c2C)n1N | u | u | 12% | 10µM*
N#CC(C#N)=C1C=CC=CN1/C(=C\c1ccco1)C(=O)c1ccc(-c2ccccc2)cc1 | u | -15% | 14µM* | -4%
CCOc1cccc(CNc2ccc(O)cc2)c1OCc1ccc(Cl)cc1Cl | x | -12% | u | 13µM*
SMILES | VACV mCherry inh | VACV Venus inh | FMDV antiviral | FBPA Giardia inh
COc1ccc(/C=N/Nc2snc(SC)c2C#N)cc1OC | x | -29% | -2% | x
O=C(CCl)Nc1ccc(Oc2cnc3ccccc3n2)cc1 | x | x | 20µM* | 0%
C#CC[N+](C)(C)CCCCCCCCCCCC | 8.9µM* | 7.9µM* | 22µM* | 4%
O=C(NC1=C(Nc2ccc(Cl)cc2)C(=O)c2ccccc2C1=O)c1ccccc1 | 28µM* | u | -17% | u
Cc1cc(N2CCN(c3nc(-c4ccccc4)cs3)CC2)c2ccccc2n1 | -3% | -14% | 28µM* | 7%
OCC(CO)(CO)N=Cc1c(O)ccc2ccccc12 | -5% | 5% | -14% | u
CC1(C)c2[nH]c3ccccc3c2C[C@@H]2C(=O)N(Cc3ccccc3Cl)C(=O)N21 | x | x | -3% | x
NCC12CC3CC(C1)CC(c1ccc(Br)cc1)(C3)C2 | u | 22µM* | u | -4%
COc1cc([C@@H]2c3cc4c(cc3C(O[C@@H]3O[C@@H]5COC(c6cccs6)O[C@H]5[C@H](O)[C@H]3O)C3COC(=O)[C@@H]32)OCO4)cc(OC)c1O (stereo partly drawn) | 2µM* | u | -20% | x
Cc1nnc(NC(=O)c2nc(S(=O)(=O)Cc3ccccc3C)ncc2Cl)s1 | x | x | 25µM* | u
Cc1cc(C(=O)CCl)c(C)n1-c1cccc([N+](=O)[O-])c1 | i | -3% | 11µM* | 1%
CC(=O)C(=Cc1ccc(O)cc1)C(C)=O | i | -5% | -19% | -6%
CC(=O)OC1C(O)C2=C3C4(C)C1C(C)(C)C(=O)CC4C3(O)C(OC(C)=O)C1(CC1C)C2=O (stereo not drawn) | u | u | 22µM* | x
Cc1nc2scc(-c3ccccc3)c2c(=O)n1N | x | -21% | -9% | -2%
CC(C)CCNC(=O)c1ccc2c(c1)nc1n2CCCCC1 | -16% | -8% | -25% | x
C/C(=N\NC(=O)c1c[nH]c2ccccc12)c1ccccn1 | 10µM* | u | 8% | u
Cc1cnc(SCc2ccccn2)nc1C1CCCN(C(=O)c2cccc(-c3cccc(F)c3)c2)C1 (stereo not drawn) | 10µM* | u | u | x
CC1=NN(c2ccccc2)C(=O)/C1=C\C=C\c1ccccc1 | -4% | 0% | 22µM* | -13%
Cc1cc(N(C)C)ccc1/C=C/c1ccnc2ccccc12 | -19% | 18% | x | x
CSc1ccccc1OCc1cc(C(=O)NCCn2nc(C)cc2C)no1 | -5% | -16% | -22% | 4%
COc1cccc(-c2nc3cc4c(cc3cc2CN(C(=O)c2csc(C)n2)C2CC2)CCC4)c1OC | u | -24% | 14µM* | x
C=CCNC(=S)N/N=C/c1ccc(C)c([N+](=O)[O-])c1 | -12% | -24% | 0% | -26%
O=[N+]([O-])c1ccc(-c2nc(Cl)c3c(n2)CCCC3)o1 | 11µM* | u | -25% | x
COc1ccc(S(=O)(=O)Cc2ccc(C(=O)NC3CCC(C)CC3)o2)cc1 (stereo not drawn) | i | -12% | -14% | -5%
C#Cc1cccc(C(=O)NCc2nc(-c3ccccc3NC(C)=O)oc2C)c1 | -12% | -11% | 2% | x
SMILES | VACV mCherry inh | VACV Venus inh | FMDV antiviral | FBPA Giardia inh
Cc1ccc(C2C(=O)c3ccccc3C2=O)cc1 | -11% | -1% | 13% | -22%
CCCCN1C=CC(=C2C(=O)c3ccccc3C2=O)C=C1 | i | -23% | 10µM* | -17%
CC#CC[N+](C)(C)CCCCCCCCCCCC | x | x | 13µM* | 1%
O=C1c2ccccc2S(=O)(=O)c2cc(C(=O)N3CCN(c4ccccc4)CC3)ccc21 | i | -3% | -12% | x
Cc1cc(C)nc(NN2C(=O)/C(=C/c3ccccc3)SC2=S)n1 | -12% | 3% | -13% | -27%
C/C(=N\NC(=O)CCCNc1ccc(C)cc1)c1ccccn1 | 11µM* | u | -28% | 9%
Cc1ccc(N2CCN(CC3CC=CCC3)CC2)cc1 (stereo not drawn) | -14% | 0% | 10% | -3%
O=[N+]([O-])c1oc2ccc3ccccc3c2c1CCO | u | 10µM* | -11% | x
CCCCCC(=O)/C=C/[C@H]1[C@H](O)CC(=O)[C@@H]1C/C=C\CCCC(=O)O | x | x | x | 2%
CCOC(=O)c1ccc(NC(=O)CCc2nc(-c3ccccc3)no2)cc1 | -24% | -28% | 20µM* | -5%
Cc1cc(C(=O)Nc2cccc(-c3nc(CNC(=O)c4sc(C)nc4C)c(C)o3)c2)c(C)o1 | i | -18% | -1% | x
